These results are taken from publication PMC7862700, “An all-to-all approach to the identification of sequence-specific readers for epigenetic DNA modifications on cytosine”.

Test in all cases: DAPPL (digital affinity profiling via proximity ligation, sequencing); 10 mM Tris-HCl pH 7.5, 50 mM NaCl, 1 mM DTT, 4% glycerol, room temperature, 30 min; GST-TFs on glutathione beads, 16-mer random dsDNA library, 0.1% formaldehyde crosslink after washing; high values mean tight binding
What all share (settings): protein: recombinant; tags: N-terminal GST; dsDNA, one strand shown

One assay concerns the target T1, GABPA (Homo sapiens, UniProt Q06546 1-454).
T1 sequence: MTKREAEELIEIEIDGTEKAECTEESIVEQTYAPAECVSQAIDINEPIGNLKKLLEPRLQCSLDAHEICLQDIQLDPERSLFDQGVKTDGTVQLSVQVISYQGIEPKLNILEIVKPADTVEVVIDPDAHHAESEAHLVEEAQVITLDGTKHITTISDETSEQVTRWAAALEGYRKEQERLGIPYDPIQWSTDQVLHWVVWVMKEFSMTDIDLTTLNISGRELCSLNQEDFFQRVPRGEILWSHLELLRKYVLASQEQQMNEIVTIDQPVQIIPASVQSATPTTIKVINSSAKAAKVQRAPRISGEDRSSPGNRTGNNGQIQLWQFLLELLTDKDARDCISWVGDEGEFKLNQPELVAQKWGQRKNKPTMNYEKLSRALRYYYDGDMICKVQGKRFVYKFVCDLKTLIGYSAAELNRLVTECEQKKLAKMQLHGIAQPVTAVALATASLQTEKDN
In short, it runs like this: (§1)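 A tag-only sample was pooled with DNA-barcoded human transcription factors that had been expressed in yeast as GST fusions and captured on glutathione beads. The pools were incubated for 30 min at room temperature with 200 nmole of a random double-stranded 16-mer DNA library in Tris/NaCl/DTT/glycerol buffer, then washed, crosslinked with 0.1% formaldehyde, proximity-ligated (BsaI/T4 ligase, 1 h, 37 °C), PCR-amplified and sequenced on an Illumina NextSeq500. Binding signal is each hexamer's read frequency for a factor divided by its frequency for the tag-only sample.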

In a further assay the target is ETV5 (Homo sapiens, UniProt P41161 1-510). In short, it runs like this: as §1
ETV5, sequence (P41161 whole entry): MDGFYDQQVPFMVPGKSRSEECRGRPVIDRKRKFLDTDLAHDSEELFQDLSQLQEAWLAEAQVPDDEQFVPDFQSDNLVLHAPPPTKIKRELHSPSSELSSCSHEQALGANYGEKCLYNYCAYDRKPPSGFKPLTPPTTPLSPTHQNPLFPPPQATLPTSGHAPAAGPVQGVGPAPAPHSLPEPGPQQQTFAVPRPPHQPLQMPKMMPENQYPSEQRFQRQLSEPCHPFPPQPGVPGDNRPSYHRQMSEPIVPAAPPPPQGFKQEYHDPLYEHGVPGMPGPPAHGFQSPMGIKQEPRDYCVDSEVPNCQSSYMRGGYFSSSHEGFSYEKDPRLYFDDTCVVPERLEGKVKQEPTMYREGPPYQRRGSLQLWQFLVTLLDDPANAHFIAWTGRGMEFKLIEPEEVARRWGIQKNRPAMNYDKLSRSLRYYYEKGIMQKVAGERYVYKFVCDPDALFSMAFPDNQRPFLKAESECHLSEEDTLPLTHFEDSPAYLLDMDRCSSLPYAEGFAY
The next assay has as its target T2, SPIC (Homo sapiens, UniProt Q8N5J4 1-248).
T2 sequence: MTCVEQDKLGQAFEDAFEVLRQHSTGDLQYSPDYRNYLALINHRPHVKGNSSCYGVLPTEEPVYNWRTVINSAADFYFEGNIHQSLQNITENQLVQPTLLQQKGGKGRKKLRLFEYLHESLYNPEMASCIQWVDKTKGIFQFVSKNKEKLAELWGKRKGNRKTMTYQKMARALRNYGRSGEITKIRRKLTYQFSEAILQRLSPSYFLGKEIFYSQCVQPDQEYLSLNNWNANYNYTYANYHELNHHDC
The method in brief:
as §1

The next assay addresses T3, ERF (Homo sapiens, UniProt P50548 1-548).
T3 sequence: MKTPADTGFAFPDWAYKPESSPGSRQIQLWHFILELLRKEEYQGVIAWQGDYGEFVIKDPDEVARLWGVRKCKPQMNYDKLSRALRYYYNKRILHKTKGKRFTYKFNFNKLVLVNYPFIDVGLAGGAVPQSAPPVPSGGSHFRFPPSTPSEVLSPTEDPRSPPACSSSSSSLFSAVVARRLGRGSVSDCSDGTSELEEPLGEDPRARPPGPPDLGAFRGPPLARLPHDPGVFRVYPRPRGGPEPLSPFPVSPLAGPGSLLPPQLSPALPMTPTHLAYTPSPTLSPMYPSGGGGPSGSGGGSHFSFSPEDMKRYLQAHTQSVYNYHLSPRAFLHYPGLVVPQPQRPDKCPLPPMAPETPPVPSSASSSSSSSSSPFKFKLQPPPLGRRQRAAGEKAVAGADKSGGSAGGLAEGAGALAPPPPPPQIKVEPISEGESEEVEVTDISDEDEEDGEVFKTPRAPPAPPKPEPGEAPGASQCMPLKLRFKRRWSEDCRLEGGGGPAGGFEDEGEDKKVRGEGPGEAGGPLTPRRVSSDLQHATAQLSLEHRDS
In short, it runs like this: as §1

The next assay deals with T4, SPDEF (Homo sapiens, UniProt O95238 1-335).
T4 sequence: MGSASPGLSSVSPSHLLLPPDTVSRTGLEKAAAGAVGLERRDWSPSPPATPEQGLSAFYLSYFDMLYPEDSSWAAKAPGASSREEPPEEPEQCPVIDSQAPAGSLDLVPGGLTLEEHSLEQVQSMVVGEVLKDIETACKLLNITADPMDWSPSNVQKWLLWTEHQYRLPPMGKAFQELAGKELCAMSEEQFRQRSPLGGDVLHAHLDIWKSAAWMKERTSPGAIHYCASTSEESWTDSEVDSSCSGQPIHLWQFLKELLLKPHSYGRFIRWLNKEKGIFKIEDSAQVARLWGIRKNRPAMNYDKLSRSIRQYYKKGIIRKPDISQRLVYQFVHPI
The method in brief:
as §1

In a further assay the target is T5, ELK4 (Homo sapiens, UniProt P28324-2 1-405).
T5 sequence: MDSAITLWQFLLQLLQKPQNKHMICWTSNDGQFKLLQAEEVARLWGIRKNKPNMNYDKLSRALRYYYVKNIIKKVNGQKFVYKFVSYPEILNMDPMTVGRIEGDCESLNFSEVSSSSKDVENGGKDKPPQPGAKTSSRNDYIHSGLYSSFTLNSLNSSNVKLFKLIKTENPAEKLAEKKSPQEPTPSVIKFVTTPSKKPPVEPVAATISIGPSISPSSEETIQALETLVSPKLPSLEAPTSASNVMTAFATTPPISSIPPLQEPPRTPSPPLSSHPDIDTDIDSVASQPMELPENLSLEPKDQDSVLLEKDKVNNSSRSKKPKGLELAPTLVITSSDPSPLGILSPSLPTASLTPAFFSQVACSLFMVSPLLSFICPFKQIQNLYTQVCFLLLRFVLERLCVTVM
In short, it runs like this: as §1

Another assay concerns the target T6, ELF3 (Homo sapiens, UniProt P78545 1-371).
T6 sequence: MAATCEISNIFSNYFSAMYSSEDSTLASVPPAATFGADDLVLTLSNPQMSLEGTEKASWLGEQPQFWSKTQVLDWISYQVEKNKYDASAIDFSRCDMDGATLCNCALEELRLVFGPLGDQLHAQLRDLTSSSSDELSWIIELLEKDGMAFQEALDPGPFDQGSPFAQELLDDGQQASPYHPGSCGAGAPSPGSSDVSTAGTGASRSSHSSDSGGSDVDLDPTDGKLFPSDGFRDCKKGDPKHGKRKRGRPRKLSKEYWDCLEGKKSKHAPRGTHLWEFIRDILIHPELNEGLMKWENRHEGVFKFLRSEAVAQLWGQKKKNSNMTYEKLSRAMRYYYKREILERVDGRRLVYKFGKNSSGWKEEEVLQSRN
In short, it runs like this:
as §1

A further assay has as its target T7, ETV7 (Homo sapiens, UniProt Q9Y603 1-341).
T7 sequence: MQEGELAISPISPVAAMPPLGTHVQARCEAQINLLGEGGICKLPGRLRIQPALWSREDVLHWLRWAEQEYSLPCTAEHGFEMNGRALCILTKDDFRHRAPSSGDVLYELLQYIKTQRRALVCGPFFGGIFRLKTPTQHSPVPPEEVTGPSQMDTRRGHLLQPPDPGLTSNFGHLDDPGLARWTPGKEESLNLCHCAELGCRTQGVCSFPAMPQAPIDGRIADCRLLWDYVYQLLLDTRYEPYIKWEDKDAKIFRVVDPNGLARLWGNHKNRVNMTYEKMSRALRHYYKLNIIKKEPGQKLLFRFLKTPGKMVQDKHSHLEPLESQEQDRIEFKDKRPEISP
In short, it runs like this:
as §1

A further assay concerns the target T8, ETV3 (Homo sapiens, UniProt P41162-2 1-143).
T8 sequence: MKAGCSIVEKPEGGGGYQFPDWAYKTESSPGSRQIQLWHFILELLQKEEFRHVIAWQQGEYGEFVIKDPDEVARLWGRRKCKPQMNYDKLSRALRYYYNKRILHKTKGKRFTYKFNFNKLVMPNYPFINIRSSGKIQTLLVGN
In short, it runs like this:
as §1

The target in the next assay is ETV6 (Homo sapiens, UniProt P41212 1-452). The method in brief:
as §1

For another assay, the target named is T9, ELK1 (Homo sapiens, UniProt P19419 1-428).
T9 sequence: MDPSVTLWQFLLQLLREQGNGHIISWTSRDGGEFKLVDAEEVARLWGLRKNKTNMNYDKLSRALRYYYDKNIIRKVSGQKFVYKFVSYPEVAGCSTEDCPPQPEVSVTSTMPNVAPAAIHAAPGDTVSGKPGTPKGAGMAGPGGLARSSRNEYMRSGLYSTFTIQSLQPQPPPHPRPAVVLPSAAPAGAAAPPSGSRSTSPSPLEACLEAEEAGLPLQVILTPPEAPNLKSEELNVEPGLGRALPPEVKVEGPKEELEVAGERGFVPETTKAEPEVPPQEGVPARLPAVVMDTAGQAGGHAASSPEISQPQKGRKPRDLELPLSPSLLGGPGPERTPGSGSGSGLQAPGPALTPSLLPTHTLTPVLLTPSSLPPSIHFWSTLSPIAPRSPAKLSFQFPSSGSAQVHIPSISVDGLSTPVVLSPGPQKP
The method in brief:
as §1

Another assay deals with T10, ERG (Homo sapiens, UniProt P11308 1-479).
T10 sequence: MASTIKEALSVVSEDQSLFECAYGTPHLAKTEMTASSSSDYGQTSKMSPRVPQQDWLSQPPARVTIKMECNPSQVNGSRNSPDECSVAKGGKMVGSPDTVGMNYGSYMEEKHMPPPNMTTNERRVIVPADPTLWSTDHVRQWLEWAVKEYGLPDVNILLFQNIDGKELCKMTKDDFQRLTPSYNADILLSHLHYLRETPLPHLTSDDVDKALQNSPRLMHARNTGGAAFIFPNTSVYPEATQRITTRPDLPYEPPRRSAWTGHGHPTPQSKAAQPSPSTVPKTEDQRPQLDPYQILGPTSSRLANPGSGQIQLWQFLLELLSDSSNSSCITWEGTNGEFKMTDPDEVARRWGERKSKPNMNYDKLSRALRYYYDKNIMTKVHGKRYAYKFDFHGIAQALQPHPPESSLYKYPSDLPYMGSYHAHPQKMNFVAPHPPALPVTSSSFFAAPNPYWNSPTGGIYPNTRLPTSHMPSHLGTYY
The method in brief:
as §1

In a further assay the target is SPIB (Homo sapiens, UniProt Q01892 1-262). In short, it runs like this: as §1
SPIB, sequence (Q01892 whole entry): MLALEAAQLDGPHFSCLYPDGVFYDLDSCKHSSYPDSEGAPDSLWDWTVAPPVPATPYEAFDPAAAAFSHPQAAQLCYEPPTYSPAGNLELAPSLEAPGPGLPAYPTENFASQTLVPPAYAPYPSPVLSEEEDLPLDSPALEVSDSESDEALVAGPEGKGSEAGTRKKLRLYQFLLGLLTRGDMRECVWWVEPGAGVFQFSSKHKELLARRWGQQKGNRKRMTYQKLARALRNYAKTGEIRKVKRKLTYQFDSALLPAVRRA
Another assay concerns the target ETV1 (Homo sapiens, UniProt P50549 1-477). The method in brief: as §1
For a further assay, the target named is T11, ETV3L (Homo sapiens, UniProt Q6ZN32 1-361).
T11 sequence: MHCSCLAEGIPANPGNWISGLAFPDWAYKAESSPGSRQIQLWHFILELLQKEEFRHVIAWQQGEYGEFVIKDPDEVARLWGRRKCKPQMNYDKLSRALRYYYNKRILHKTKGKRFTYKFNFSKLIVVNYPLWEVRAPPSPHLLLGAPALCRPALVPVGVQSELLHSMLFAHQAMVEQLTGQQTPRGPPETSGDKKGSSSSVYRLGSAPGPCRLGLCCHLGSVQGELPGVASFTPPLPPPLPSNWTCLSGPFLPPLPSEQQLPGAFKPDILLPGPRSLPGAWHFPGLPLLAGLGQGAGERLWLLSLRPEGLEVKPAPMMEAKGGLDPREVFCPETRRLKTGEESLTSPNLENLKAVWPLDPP
The method in brief: as §1

ETV6, sequence (P41212 whole entry): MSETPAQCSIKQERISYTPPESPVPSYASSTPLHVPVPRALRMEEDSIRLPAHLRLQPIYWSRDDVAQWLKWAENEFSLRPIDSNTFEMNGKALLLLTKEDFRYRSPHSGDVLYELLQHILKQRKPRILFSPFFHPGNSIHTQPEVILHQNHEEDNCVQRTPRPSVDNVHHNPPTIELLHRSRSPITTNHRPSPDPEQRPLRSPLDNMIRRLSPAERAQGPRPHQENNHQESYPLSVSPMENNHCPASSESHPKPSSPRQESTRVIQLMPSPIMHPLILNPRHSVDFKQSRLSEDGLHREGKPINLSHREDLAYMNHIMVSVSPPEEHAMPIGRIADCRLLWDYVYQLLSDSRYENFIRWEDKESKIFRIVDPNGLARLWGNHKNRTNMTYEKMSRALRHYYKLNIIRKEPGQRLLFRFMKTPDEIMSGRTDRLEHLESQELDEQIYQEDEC
ETV1, sequence (P50549 whole entry): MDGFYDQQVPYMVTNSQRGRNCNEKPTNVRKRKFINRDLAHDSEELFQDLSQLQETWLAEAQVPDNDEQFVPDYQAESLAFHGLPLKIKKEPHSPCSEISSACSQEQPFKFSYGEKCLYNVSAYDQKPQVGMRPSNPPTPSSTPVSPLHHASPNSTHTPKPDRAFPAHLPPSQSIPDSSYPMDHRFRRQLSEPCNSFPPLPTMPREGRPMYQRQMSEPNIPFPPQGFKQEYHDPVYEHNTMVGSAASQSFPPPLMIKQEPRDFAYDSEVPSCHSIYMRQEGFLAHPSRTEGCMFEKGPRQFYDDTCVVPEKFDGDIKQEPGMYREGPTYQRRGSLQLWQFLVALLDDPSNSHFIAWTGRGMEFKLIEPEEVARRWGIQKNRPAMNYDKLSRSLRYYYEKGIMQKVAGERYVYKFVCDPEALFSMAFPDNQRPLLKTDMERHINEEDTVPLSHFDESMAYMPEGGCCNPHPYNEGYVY

For CTGTAG, the binding signal was 1.03 fold enrichment (6-mer frequency, TF over GST control) with GABPA; 1.02 fold enrichment (6-mer frequency, TF over GST control) with ETV5; 1.08 fold enrichment (6-mer frequency, TF over GST control) with SPIC; 1.02 fold enrichment (6-mer frequency, TF over GST control) with ERF; 1.03 fold enrichment (6-mer frequency, TF over GST control) with SPDEF.
In the case of AAACAG, the binding signal with ETV5 is 1.07 fold enrichment (6-mer frequency, TF over GST control); with SPIC, 1.12 fold enrichment (6-mer frequency, TF over GST control); with ELK4, 1.04 fold enrichment (6-mer frequency, TF over GST control); in the assay with ELF3 it was 1.01 fold enrichment (6-mer frequency, TF over GST control); with ETV7 it was 1.04 fold enrichment (6-mer frequency, TF over GST control); with ETV3, 1.01 fold enrichment (6-mer frequency, TF over GST control). Further, the binding signal with ETV6 was 1.03 fold enrichment (6-mer frequency, TF over GST control).
Take GCGTAT: the binding signal was 1.04 fold enrichment (6-mer frequency, TF over GST control) with ELK1; 1 fold enrichment (6-mer frequency, TF over GST control) with GABPA; 1.03 fold enrichment (6-mer frequency, TF over GST control) with ERG; 1.11 fold enrichment (6-mer frequency, TF over GST control) with SPIB; 1.05 fold enrichment (6-mer frequency, TF over GST control) with ETV5; 1.07 fold enrichment (6-mer frequency, TF over GST control) in the assay with SPIC. Also, the binding signal is 1.03 fold enrichment (6-mer frequency, TF over GST control) with ELF3; 1.05 fold enrichment (6-mer frequency, TF over GST control) with ETV1; 1.02 fold enrichment (6-mer frequency, TF over GST control) with ETV3L.
